Bioassay records: PubChem BioAssay, several laboratories
Hits are enriched below; roughly 27% of the tested compounds scored in any of these assays.
CYP2C9 inhib = inhibitors of human CYP2C9 | CYP2C9 Supersomes, luciferin-H conversion, luminescence | inhibition, % at 5 µM | hit rate 20% among 96,000;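 active = blocking of liver enzyme CYP2C9 beyond about 50% at 5 µM, limit read from the data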
CYP2C19 activ = increases human CYP2C19 enzyme activity; P33261; recombinant CYP2C19, luciferin-H EGE luminescence; hits give high values; 0 = fully inhibited enzyme, 1 = untreated enzyme; activation factor at 5 µM; 96,000 tested, under 10 active; AID 1025;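 active = activation factor of at least 2 at 5 µM in the primary screen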;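 also: 0 = wells with 2.5 mM tranylcypromine and 1 = vehicle-only wells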
Target sequence (P33261 whole entry, looked up): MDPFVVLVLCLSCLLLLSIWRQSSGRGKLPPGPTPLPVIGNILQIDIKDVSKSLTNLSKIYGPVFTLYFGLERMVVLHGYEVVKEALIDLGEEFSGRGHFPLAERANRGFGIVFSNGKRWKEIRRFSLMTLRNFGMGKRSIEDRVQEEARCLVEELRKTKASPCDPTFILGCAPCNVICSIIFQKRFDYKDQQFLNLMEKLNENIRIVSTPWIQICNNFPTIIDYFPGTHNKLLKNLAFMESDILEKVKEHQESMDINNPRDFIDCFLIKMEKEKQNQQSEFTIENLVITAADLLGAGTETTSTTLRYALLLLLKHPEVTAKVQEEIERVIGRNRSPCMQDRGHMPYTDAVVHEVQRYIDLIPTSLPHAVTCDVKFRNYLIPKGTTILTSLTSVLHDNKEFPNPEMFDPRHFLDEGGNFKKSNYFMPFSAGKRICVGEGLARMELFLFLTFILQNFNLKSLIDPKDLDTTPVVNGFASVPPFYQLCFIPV
sEH inhibitor = inhibitors of human soluble epoxide hydrolase; P34913; recombinant human sEH enzymatic activity assay; inhibition, % at 2 µM; hit rate 0.34% among 91,000; AID 707; in the data active = inhibition above about 80%
sEH act = increases human soluble epoxide hydrolase activity. P34913. purified human sEH enzymatic activity, activator screen. activation, % at 2 µM. hit rate 0.04% among 91,000. AID 717; in the data active = activation above about 37%
CYP2C9 activ = CYP2C9 (human) activation; activation factor at 5 µM; hit rate 1.4% among 96,000; P11712; recombinant CYP2C9, luciferin-H conversion, luminescence; hits give high values; factor 1 = untreated enzyme, 0 = blocked; AID 1024;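 active = activation factor of 2 or more for CYP2C9 at a 5 µM dose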;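 also: 0 = sulfaphenazole-blocked wells and 1 = vehicle-only wells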
CYP2C19 inh = inhibitors of human CYP2C19 | AID 778 | hit rate 21% among 96,000 | inhibition, % at 5 µM | CYP2C19 Supersomes, luciferin-H EGE luminescence, 30 min | P33261;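 active = CYP2C19 inhibition above a set limit at 5 µM in the primary screen, cut at about 50% in these data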;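 also: plate controls were negative control wells for no effect and 2.5 mM tranylcypromine positive control for full effect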
* marks the source's active call; other numbers are inactive results.

What do the screens show for `O=C(Nc1ccc(Cn2nnc3ccccc32)cc1)c1ccco1`?
CYP2C9 inhib: 8; CYP2C19 activ: 1.1; sEH inhibitor: 1; sEH act: -2; CYP2C9 activ: 0.9; CYP2C19 inh: -7

How did Cc1ccc(S(=O)(=O)Nc2ccc(NC(=O)CN3CCCCC3)cc2)cc1 do in these assays?
CYP2C9 inhib: 72*; CYP2C19 activ: 1; sEH inhibitor: -11; sEH act: 16; CYP2C9 activ: 0.3; CYP2C19 inh: 3

How did CCC(C)n1cnc2c(c1=O)c1nc3ccccc3nc1n2Cc1ccccc1OC (configuration not stated) do in these assays?
CYP2C9 inhib: 69*; CYP2C19 activ: 0.8; sEH inhibitor: -5; sEH act: 3; CYP2C9 activ: 0.3; CYP2C19 inh: 22

Results for Clc1cccc(OCCn2cncn2)c1Cl ?
CYP2C9 inhib: -81; CYP2C19 activ: 0.2; sEH inhibitor: -7; sEH act: 7; CYP2C9 activ: 1.8; CYP2C19 inh: 84*

Results for COc1ccccc1NC=C1C(=O)OC2(CCCCC2)OC1=O ?
CYP2C9 inhib: -177; CYP2C19 activ: 0.8; sEH inhibitor: 0; sEH act: 0; CYP2C9 activ: 2.8*; CYP2C19 inh: 20

What do the screens show for `COc1cc(NS(=O)(=O)c2ccc(F)cc2)c(OC)cc1NC(=O)C1CC1`?
CYP2C9 inhib: 16; CYP2C19 activ: 0; CYP2C9 activ: 0.8; CYP2C19 inh: 98*

How did CCOC(=O)Cc1[nH]nc2c1C(c1ccoc1)C(C#N)=C(N)O2 (configuration not stated) do in these assays?
CYP2C9 inhib: 38; CYP2C19 activ: 0.2; sEH inhibitor: -13; sEH act: 11; CYP2C9 activ: 0.6; CYP2C19 inh: 77*

Results for COC(=O)c1c(-n2c(C)cc(C=O)c2C)sc2c1CCCC2 ?
sEH inhibitor: 0; sEH act: 1

How did COc1cc(CN2C(=O)C(NC(=O)c3ccco3)(C(F)(F)F)C3=C2CC(C)(C)CC3=O)cc(OC)c1 (configuration not stated) do in these assays?
CYP2C9 inhib: 60*; CYP2C19 activ: 0.9; sEH inhibitor: -10; sEH act: 7; CYP2C9 activ: 0.4; CYP2C19 inh: 14

What do the screens show for `CC(Sc1nc(-c2ccccc2)cc(C(F)(F)F)n1)C(=O)NCCN1CCOCC1` (configuration not stated)?
CYP2C9 inhib: 3; CYP2C19 activ: 0.9; sEH inhibitor: 11; sEH act: -11; CYP2C9 activ: 1; CYP2C19 inh: 12

Results for CCOc1ccc2nc(SCC(=O)Nc3ccc4c(c3)OCCO4)[nH]c2c1 ?
CYP2C9 inhib: 91*; CYP2C19 activ: 0.4; sEH inhibitor: 6; sEH act: -4; CYP2C9 activ: 0.1; CYP2C19 inh: 61*

Results for Cc1cc(Cl)c(OCCCSc2nc(C)cc(=O)[nH]2)c(Br)c1 ?
CYP2C9 inhib: 26; CYP2C19 activ: 0.9; sEH inhibitor: -23; sEH act: 22; CYP2C9 activ: 0.7; CYP2C19 inh: 9

Results for Cc1cc(C)cc(Oc2nn[nH]n2)c1 ?
CYP2C9 inhib: 3; CYP2C19 activ: 1; sEH inhibitor: 6; sEH act: -4; CYP2C9 activ: 1; CYP2C19 inh: -3

How did COc1ccccc1Nc1nnc(SCC(=O)N2CCCC2)s1 do in these assays?
CYP2C9 inhib: -64; CYP2C19 activ: 0.9; sEH inhibitor: -3; sEH act: 2; CYP2C9 activ: 1.6; CYP2C19 inh: 6

Results for CCN(c1nc(C)cc(OC)n1)S(=O)(=O)c1ccccc1 ?
CYP2C9 inhib: 20; CYP2C19 activ: 0.2; sEH inhibitor: 3; sEH act: -2; CYP2C9 activ: 0.8; CYP2C19 inh: 76*

How did O=S(=O)(Nc1cc(Cl)ccn1)c1ccc(Cl)cc1 do in these assays?
CYP2C9 inhib: 74*; CYP2C19 activ: 0.5; sEH inhibitor: -8; sEH act: 8; CYP2C9 activ: 0.3; CYP2C19 inh: 47

Results for CC(=O)c1ccc(N2CCN(C(=O)C3CCN(S(=O)(=O)Cc4ccccc4)CC3)CC2)cc1 ?
CYP2C9 inhib: 67*; CYP2C19 activ: 1; sEH inhibitor: 14; sEH act: -12; CYP2C9 activ: 0.3; CYP2C19 inh: 4

Results for COc1cc(CNC(=O)c2ccc(Cn3nc(C)c(Cl)c3C)o2)cc(OC)c1 ?
CYP2C9 inhib: -21; CYP2C19 activ: 0.4; sEH inhibitor: 9; sEH act: -10; CYP2C9 activ: 1.2; CYP2C19 inh: 62*

How did COCCCNC(=O)C(C#N)c1nc2ccccc2nc1N1CCN(Cc2ccccc2)CC1 (configuration not stated) do in these assays?
CYP2C9 inhib: 93*; CYP2C19 activ: 0.1; CYP2C9 activ: 0.1; CYP2C19 inh: 92*
